Assay results from PubChem BioAssay (NCATS).
Inconclusive results are not listed. A call without a number means that no potency is given here. The source made the active and inactive calls. Calls come from the whole dose curve; as a rule, active = well fitted cell-killing curve with a large enough effect; inconclusive = small, poorly fitted or top-dose-only effect; inactive = flat fitted curve, though single readings scatter. Starred links: 1 amine or outer side, 2 acyl side, 3 side chain; linkers in the order of their positions; H or OH if unused. Positions of bridges follow the written chain, without caps; N, C: chain ends. Non-standard residues stand in square brackets, D forms with d. Residues, ends and D or L forms follow the SMILES beside them. ξ: configuration not given here. *: point of attachment. X3 = C[C@@H](Oc1ccc([C@H](N[*:1])C(=O)[*:2])cc1)[C@]1(/C=C\C(=O)[*:3])CO1; d(aIle) = CC[C@H](C)[C@@H](N)C(=O)O; X2 = CC(C)[C@@H](O)C(C)C(=O)*; ξNMeF = CNC(Cc1ccccc1)C(=O)O; ξT = CC(O)C(N)C(=O)O; ξS = NC(CO)C(=O)O

Test: A2780 Cisplatin Sensitive Ovarian Cancer Cell Toxicity qHTS against the NCATS CANVASS Library (AID 1347353); note: nearly all actives have a fitted effect of over 60% in size
Conditions: A2780 ovarian cancer viability, ATPLite luminescence, 72 h; series mostly up to 46.1 µM
Source text: Natural products and their derivatives continue to be wellsprings of nascent therapeutic potential. However, many laboratories have limited resources for biological evaluation, leaving their previously isolated or synthesized compounds largely or completely untested. To address this issue, the Canvass library of natural products was assembled (https://tripod.nih.gov/canvass), in collaboration with academic and industry researchers, for quantitative high-throughput screening (qHTS) across a diverse set of cell-based and biochemical assays. The pure (>85% purity by liquid chromatography/mass spectrometry [LC/MS]) Canvass library of 346 natural products were submitted by 45 academic laboratories and companies around the world. We collected pure natural products to circumvent deconvolution and structure elucidation due to time and resource limitations. The library was formatted into 1536-well plates and evaluated in 50 qHTS (in an 11-pnt concentration series) bioassays with broad scope of disease-relevant mechanisms. The resulting data set from 50 different assays was then systematically analyzed to identify overall trends and specific natural products with interesting biological activities. Reported herein are the results of each individual qHTS and their corresponding assay protocol. National Center for Advancing Translational Sciences (NCATS), Rockville, MD National Institute of Health (NIH), Bethesda, Maryland
Cancer Cell Toxicity protocol 1. In a 1536 well, white solid bottom tissue culture plates (Corning 7494), A2780 cisplatin sensitive ovarian cancer cells were dispensed in each well at a final concentration of 750 cells / well (5uL volume) using the Multidrop Combi (Thermo Fisher Scientific) dispenser. 2. The plates were incubated for 4 hours at 37 degrees C/5% CO2/95% Rh. 3. Compounds were pin transferred (~23nL volume) via Wako Pin-tool (Wako Automation, Richmond VA) equipped with a 1536 pin head. The assay plates were treated with compounds in an 11-pnt concentration series with a final concentration range of […] to 85uM. 4. Bortezomib was used as a single dose control (0.5mM column 4, rows 1 - 32) at a final concentration of 1.9uM and as a 16pnt titration (1mM; 1:2 dilution; 16-points; n = 2; column 3, rows 1 - 32) with final concentration range of 0.1nM - 3.8uM. 5. The assay plates were incubated for 72 hours at 37 degrees C/5% CO2/95% Rh. 6. 4uL ATPLite detection reagent was then added to the plates (columns 2 - 48, rows 1 - 32) and incubated at room temperature for additional 10 min. 7. Luminescence signal was acquired via the ViewLux plate reader (PerkinElmer) using a clear filter, 2 second exposure and 2x binning settings.
Potency is the fitted concentration of half-maximal effect.

| Compound | Potency |
| --- | --- |
| C=CC(C)(C)[C@@]12C[C@H]3C(=O)N/C(=C\c4cnc[nH]4)C(=O)N3[C@@H]1Nc1ccccc12 | inactive |
| CC(C)CC1C(=O)O[C@H](C(C)C)C(=O)N(C)C(CC(C)C)C(=O)O[C@@H](C(C)C)C(=O)N(C)C(CC(C)C)C(=O)O[C@H](C(C)C)C(=O)N(C)C(CC(C)C)C(=O)O[C@@H](C(C)C)C(=O)N1C (stereo partly drawn) | 5.26 µM (active) |
| C=C[C@]12C=CCN3CC[C@@]4(c5ccccc5NC(=O)[C@@H]4C1)[C@@H]32 | inactive |
| C=CC(C)(C)[C@@]12C[C@H]3C(=O)N/C(=C/c4cnc[nH]4)C(=O)N3[C@@H]1Nc1ccccc12 | inactive |
| C[C@]12CC(O)C3[C@@H](CCC4C[C@@H](O)CC[C@@]43CO)[C@@]1(O)CC[C@@H]2C1=CC(=O)OC1 (stereo partly drawn) | 16.6 µM (active) |
| CCC(=O)N[C@@H](C[C@H](C)C(Cl)(Cl)Cl)C(=O)N1C(=O)C=C(OC)[C@@H]1C[C@H](C)C(Cl)Cl | inactive |
| CO[C@H]1[C@H](O[C@H]2CC[C@]3(C=O)[C@H]4CC[C@]5(C)[C@@H](C6=CC(=O)OC6)CC[C@]5(O)[C@@H]4CC[C@]3(O)C2)O[C@H](C)[C@H](O)[C@@H]1OC | 0.209 µM (active) |
| COC1C(O)C(C)OC(OC2C(Oc3cccc4c(O)c5c(=O)oc6ccc(C)c7c(=O)oc(c34)c5c67)OC(C)C(O)C2O)C1O (stereo not drawn) | 3.32 µM (active) |
| CCCC[C@@H](C)/C=C1/CN2CCC[C@H]2[C@@](C)(O)[C@@H]1O | inactive |
| CCCC[C@@H]1CC[C@H]2CCCC(CCCO)N12 (stereo partly drawn) | inactive |
| C[N+](C)(C)CCc1c[nH]c2ccccc12 | inactive |
| CO[C@H]1C[C@H](O[C@H]2[C@@H](O)C[C@H](O[C@H]3CC[C@]4(C=O)[C@H]5CC[C@]6(C)C(C7=CC(=O)OC7)CC[C@]6(O)[C@@H]5CC[C@]4(O)C3)O[C@@H]2C)O[C@H](C)[C@H]1O[C@H]1C[C@@H](OC)[C@@H](O[C@@H]2O[C@H](CO)[C@@H](O)[C@H](O)[C@H]2O)[C@@H](C)O1 (stereo partly drawn) | 0.0833 µM (active) |
| CC[C@@H]1CN2CCC3(Nc4cccc(OC)c4C3=O)[C@@H]2C[C@@H]1/C(=C\OC)C(=O)OC (stereo partly drawn) | inactive |
| C[C@]12CCC3[C@@H](CC[C@@H]4C[C@@H](O)CC[C@]34CO)[C@@]1(O)CC[C@@H]2C1=CC(=O)OC1 (stereo partly drawn) | 2.96 µM (active) |
| C/C(=C\[C@H](C)C(=O)C[C@H](O)CC1CC(=O)NC(=O)C1)[C@@H]1OC(=O)/C=C/CC/C=C/C=C/[C@@H]1C | 0.0332 µM (active) |
| C[C@]12CC(O)C3[C@@H](CC[C@@H]4C[C@@H](O)CC[C@]34CO)[C@@]1(O)CC[C@@H]2C1=CC(=O)OC1 (stereo partly drawn) | 7.43 µM (active) |
| CC[C@]12C=CCN3CC[C@]4(C(=C(C(=O)OC)C1)Nc1ccccc14)[C@@H]32 | inactive |
| CO[C@@H](/C=C/CC/C=C/C(=O)O)[C@@H](O)[C@H](C)/C=C(\C)[C@H](O)[C@H](C)C(=O)CCCC1CC(=O)NC(=O)C1 | inactive |
| COC1=C(C2=C(OC)C(=O)c3cc4c(c(O)c3C2=O)C(=O)O[C@H](C)C4)C(=O)c2c(cc3c(c2O)C(=O)O[C@H](C)C3)C1=O | 5.54 µM (active) |
| CO[C@H]([C@@H](C)[C@H]1O[C@]1(C)C[C@H](C)/C=C/C=C(\C)[C@H]1O[C@@H](CC(=O)O)CC[C@@H]1C)[C@@H](C)O | 0.0053 µM (active) |
| O[C@H]1C=C[C@@]23CCN(Cc4cc5c(cc42)OCO5)[C@@H]3C1 | inactive |
| C/C=C1/CN2CC[C@@]34c5ccccc5N(C)[C@@H]3[C@@H]2C[C@@H]1[C@H]4C(=O)OC | inactive |
| CC[C@H](C)[C@H]1NC(=O)[C@@H](NC(=O)C(C)[C@H](O)C(C)C)[C@@H](C)OC(=O)C2COC(=O)CNC(=O)/C=C\[C@]3(CO3)[C@@H](C)Oc3ccc(cc3)[C@H](NC1=O)C(=O)N(C)C(Cc1ccccc1)C(=O)NC(C(C)O)C(=O)N2 (stereo partly drawn) (X2-T[d(aIle)][X3][ξNMeF][ξT][ξS]; ester 1-C; linker 3-6 via G) | inactive |
| C/C=C1/CN2C3CC1C1=CCC(=O)N4c5ccccc5[C@@]3(C[C@@H]2C2=C[C@H]3C5CC6N(CC[C@@]67c6ccccc6N(C2=O)[C@@H]37)C/C5=C/C)[C@H]14 (stereo partly drawn) | 13.2 µM (active) |
| C/C=C(\C)C(=O)O[C@@H]1[C@@H](O)[C@@H]2O[C@H]3[C@H](O[C@@H](CCCCC)CCCCCCC(=O)CCC(=O)OC[C@@H](O2)[C@H]1OC(=O)/C=C/c1ccccc1)O[C@H](C)[C@H](OC(C)=O)[C@@H]3O | 0.332 µM (active) |
| C1=C2CCCN[C@H]2C2CC1[C@H]1CCCCN1C2 (stereo partly drawn) | inactive |
| C=C(C)[C@H]1C(=O)c2c3c(cc4c5c(n1c24)[C@@]1(C)[C@@H](CC[C@H]2[C@](C)(/C=C/C=C(\C)C(=O)O)[C@@H](O)CC[C@@]21C)C5)C1=CC(C)(C)OC(C)(C)[C@H]1[C@@H]3O | 3.72 µM (active) |
| C=C[C@H]1CN2CCc3c([nH]c4cccc(OC)c34)[C@@H]2C[C@@H]1/C(=C\OC)C(=O)OC | 20.9 µM (active) |
